Source: PubChem BioAssay
Where “and” joins values, the source holds several entries; their conditions need not be identical. Equal entries are not always repeated. Non-standard residues stand in square brackets, D forms with d. Residues, ends and D or L forms follow the SMILES beside them. pGlu = O=C1CC[C@@H](C(=O)O)N1; Thz = O=C(O)[C@@H]1CSCN1

Test system: R275C/Slo1WT/beta2
Test: BK channel mutant inhibitors and activators – cell-based, U2OS BacMam, thallium flux, beta subunits, selectivity assay, profiling panel (AID 1259406);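 further: initial slope of Thallos dye fluorescence rise after thallium is added; log ratio against the mean of 0.3% DMSO vehicle wells on the same plate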
Conditions: U2OS BacMam BK variants, at 30 µM;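 active means thallium flux through the channel raised or lowered by more than 3 SD from vehicle-only wells, actives on both sides; inactive means the rest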

Log fold change Tl+ flux, inactive:
O=C1CN2Cc3c(ccc(Cl)c3Cl)N=C2N1 -0.00842, COC(=O)C[C@](O)(CCCC(C)(C)O)C(=O)O[C@@H]1C(OC)=C[C@]23CCCN2CCc2cc4c(cc2[C@H]13)OCO4 0.0211, CNCC[C@H](Oc1cccc2ccccc12)c1cccs1 0.0145, O=c1[nH]c(=O)n(C2CCCO2)cc1F (stereo not given) 0.00334, CSc1nc2cc(Oc3cccc(Cl)c3Cl)c(Cl)cc2[nH]1 0.0178, CN(C)CCc1c[nH]c2ccc(Cn3cncn3)cc12 0.0127, COc1ccc(C[C@H](C)NC[C@@H](O)c2ccc(O)c(NC=O)c2)cc1 0.0259, CC(C)C[C@H](NC(=O)[C@@H](O)[C@H](N)Cc1ccccc1)C(=O)O -0.0673, C[C@@H](c1ncncc1F)[C@](O)(Cn1cncn1)c1ccc(F)cc1F -0.0193, CN(C)CCCC1(c2ccc(F)cc2)OCc2cc(C#N)ccc21 (stereo not given) 0.0494 and 0.00231, CCOC(=O)c1ccc(OC(=O)CCCCCN=C(N)N)cc1 -0.0477, Cc1c(C(=O)NN2CCCCC2)nn(-c2ccc(Cl)cc2Cl)c1-c1ccc(I)cc1 0.0305, CC(C)NCC(O)c1ccc(NS(C)(=O)=O)cc1 (stereo not given) 0.0082, O=C(NC(=O)c1ccccc1Oc1ccc(Cl)cc1Cl)Nc1cc(Cl)cc(Cl)c1 -0.00947, CC(=O)NC[C@H]1CN(c2ccc(N3CCOCC3)c(F)c2)C(=O)O1 0.0288, CC(CCCCC(=O)Nc1ccc(C(F)(F)F)cc1)NCCc1cnc[nH]1 (stereo not given) 0.00571, O=C(c1ccc(OCCN2CCCCC2)cc1)c1c(-c2ccc(O)cc2)sc2cc(O)ccc12 -0.0543, O=C1CC[C@@H](C(=O)N2CSC[C@H]2C(=O)O)N1 ([pGlu]-[Thz]-OH) -0.0454, CN/C(=C\[N+](=O)[O-])NCCSCc1csc(CN(C)C)n1 0.0359, CNCC[C@@H](Oc1ccccc1C)c1ccccc1 -0.0597, Cc1cccc(CCN2CCC(C(=O)c3ccc(NS(C)(=O)=O)cc3)CC2)n1 -0.028, CN(C)CCOc1ccc(/C(=C(/CCCl)c2ccccc2)c2ccccc2)cc1 -0.045, CC(C)(S)C(N)C(=O)O (stereo not given) -0.0192, CC[C@H]1OC(=O)[C@H](C)[C@@H](O[C@H]2C[C@@](C)(OC)[C@@H](O)[C@H](C)O2)[C@H](C)[C@@H](O[C@@H]2O[C@H](C)C[C@H](N(C)C)[C@H]2O)[C@](C)(O)C[C@@H](C)CN(C)[C@H](C)[C@@H](O)[C@]1(C)O 0.026, NCC(O)c1ccc(O)c(O)c1 (stereo not given) 0.093, CN1CC(=O)N2[C@H](c3ccc4c(c3)OCO4)c3[nH]c4ccccc4c3C[C@@H]2C1=O 0.00498, COC(=O)c1sccc1NN=C(C)c1ccc(NC(=O)C(Cl)Cl)cc1 0.0362, Cc1cnc(C(=O)NCCc2ccc(S(=O)(=O)NC(=O)NC3CCCCC3)cc2)cn1 0.0429, C/C(=C\C(=O)OCCCCCCCCC(=O)O)C[C@@H]1OC[C@H](C[C@@H]2O[C@H]2[C@@H](C)[C@H](C)O)[C@@H](O)[C@H]1O -0.00127, FC(F)(F)c1cc(C=Cc2noc(-c3ccc(CN4CCCC4)cc3)n2)cc(C(F)(F)F)c1 -0.00667, C[C@H]1O[C@H](O[C@H]2[C@H](O)[C@@H](O)[C@@H](O[C@H]3[C@H](O)[C@@H](O)C(O)O[C@@H]3CO)O[C@@H]2CO)[C@H](O)[C@@H](O)[C@@H]1N[C@H]1C=C(CO)[C@@H](O)[C@H](O)[C@H]1O (stereo not given in full) -0.0206, CCCCN1CCCC1CNC(=O)c1cc(C#N)c2ccccc2c1OC (stereo not given) -0.00509, COc1ccc2[nH]c(S(=O)Cc3ncc(C)c(OC)c3C)nc2c1 (stereo not given) 0.0116, CN1[C@@H]2CCC[C@H]1CC(NC(=O)c1nn(C)c3ccccc13)C2 (stereo not given in full) 0.0272, COc1c(N2C[C@@H]3CCCN[C@@H]3C2)c(F)cc2c(=O)c(C(=O)O)cn(C3CC3)c12 0.0157, CCN(CC)CC#CCOC(=O)C(O)(c1ccccc1)C1CCCCC1 (stereo not given) -0.0121, COc1nc(C)nc(Cl)c1NC1=NCCN1 -0.0114, CC(Cc1ccc(O)c(O)c1)(NN)C(=O)O (stereo not given) -0.00513, CSc1nc(C)nc(Sc2cccc(C(F)(F)F)c2)c1C#N 0.00901, Cc1cc2c(s1)Nc1ccccc1N=C2N1CCN(C)CC1 0.0472
